Laboratory results from PubChem BioAssay (NCI).
This is part of a sample that, as a whole, favours compounds with a hit. Of some 79,000 tested, about 15% had one in any assay. Unmarked numbers belong to inactive results. Calls of active or inactive are those of the source. Rule as the data show it: active = growth inhibition above about 70%; inactive = the rest.

What was measured:
[1] = NCI Yeast Anticancer Drug Screen. Data for the rad52 strain (AID 147);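 also: 0% = growth of vehicle-treated control cultures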; conditions: S. cerevisiae rad52 mutant growth inhibition, stronger effect = higher value
Method in brief: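 Growth of repair-deficient yeast cells was compared between compound-treated and vehicle-treated cultures to give percent inhibition.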

[2] = NCI Yeast Anticancer Drug Screen. Data for the rad50EPP+ strain (AID 151);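 also: 0% = growth of vehicle-treated control cultures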; conditions: S. cerevisiae rad50 mutant strain, stronger effect = higher value
Method in brief: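 Measured: growth inhibition of rad50EPP+ yeast. Reference: vehicle-treated controls. Screen uses strains with defined genetic alterations in DNA damage repair or cell cycle control.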

[3] = NCI Yeast Anticancer Drug Screen. Data for the mec2-1 strain (AID 157); conditions: S. cerevisiae mec2-1 strain, stronger effect = higher value
Method in brief: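 Compounds were applied to mec2-1 yeast cells. Their growth was then compared with that of vehicle-treated cultures to give growth inhibition.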

[4] = NCI Yeast Anticancer Drug Screen. Data for the rad14 strain (AID 159);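 also: 0% = growth of vehicle-treated control cultures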; conditions: S. cerevisiae rad14 strain growth inhibition, stronger effect = higher value
Method in brief: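 Readout: yeast growth inhibition, referenced to vehicle-only cultures. Strain bears a defined alteration in DNA damage repair.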

[5] = NCI Yeast Anticancer Drug Screen. Data for the sgs1 mgt1 strain (AID 161);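 also: 0% = growth of cultures given vehicle only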; conditions: S. cerevisiae sgs1 mgt1 strain, stronger effect = higher value
Method in brief: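 This yeast growth screen uses a strain with defined DNA-repair lesions; compound-treated growth is compared with vehicle-treated growth.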

[6] = NCI Yeast Anticancer Drug Screen. Data for the CLN2oe strain (AID 163);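 also: 0% = growth of vehicle-only control cultures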; conditions: S. cerevisiae CLN2oe strain, stronger effect = higher value
Method in brief: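 Cells of an engineered yeast line with disturbed cell-cycle regulation are treated with compound. Inhibition of growth is then calculated relative to the vehicle-treated reference.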

[7] = NCI Yeast Anticancer Drug Screen. Data for the cln2 rad14 strain (AID 165);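 also: 0% = growth equal to vehicle treated cultures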; conditions: S. cerevisiae cln2 rad14 strain, stronger effect = higher value
Method in brief: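 Strain: cln2 rad14 yeast, altered in cell cycle control and DNA damage repair. Read-out: growth inhibition vs vehicle.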

[8] = NCI Yeast Anticancer Drug Screen. Data for the bub3 strain (AID 167); conditions: S. cerevisiae bub3 mutant strain, stronger effect = higher value
Method in brief: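 Part of a panel of yeast mutants defective in DNA damage repair or cell cycle regulation. Each strain is grown with compound, and inhibition is calculated relative to solvent-treated cultures.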

[9] = NCI Yeast Anticancer Drug Screen. Data for the wt2 strain (AID 169);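 also: 0% = growth of vehicle-treated yeast cultures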; conditions: S. cerevisiae wt2 strain growth inhibition, stronger effect = higher value
Method in brief: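 Growth of compound-treated yeast is measured and expressed as inhibition relative to vehicle-only controls.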

[10] = NCI Yeast Anticancer Drug Screen. Data for the mlh1 strain (AID 171);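 also: 0% = growth of vehicle-treated control cultures of the same strain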; conditions: S. cerevisiae mlh1 strain growth inhibition, stronger effect = higher value
Method in brief: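 Test agents were incubated with yeast bearing a defined DNA damage repair or cell cycle control alteration; values are growth inhibition normalised to vehicle-treated cultures.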

[11] = NCI Yeast Anticancer Drug Screen. Data for the sgs1 strain (AID 173);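 also: 0% = growth of vehicle-only control cultures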; conditions: S. cerevisiae sgs1 mutant, stronger effect = higher value
Method in brief: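 Strain with an altered DNA repair or cell cycle pathway exposed to compound. Growth then measured. Value = inhibition versus vehicle control.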

[12] = NCI Yeast Anticancer Drug Screen. Data for the mlh1 rad18 strain (AID 175); conditions: S. cerevisiae mlh1 rad18 strain growth inhibition, stronger effect = higher value
Method in brief: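 A repair-deficient yeast strain is exposed to test compound, and growth is scored relative to vehicle-treated controls.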

[13] = NCI Yeast Anticancer Drug Screen. Data for the rad18 strain (AID 177); conditions: S. cerevisiae rad18 mutant growth inhibition, stronger effect = higher value
Method in brief: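 DNA-repair-defective yeast; compound treatment; growth inhibition scored against vehicle.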

[14] = at 5.0 µM (retest, dose inferred, filed as 0.5)
[15] = at 50.0 µM (retest, dose inferred, filed as 5.0)

Nc1cc(S(N)(=O)=O)ccc1SSc1ccc(S(N)(=O)=O)cc1N
growth inhibition ([1]; at 1.2 µM): 1%
growth inhibition ([1]; at 3.7 µM): 10%
growth inhibition ([1]; at 11.0 µM): 21%
growth inhibition ([1]; at 33.0 µM): 50%
growth inhibition ([1]; at 100.0 µM): 81% (active)
growth inhibition ([2]; at 1.2 µM): -2%
growth inhibition ([2]; at 3.7 µM): 2%
growth inhibition ([2]; at 11.0 µM): 19%
growth inhibition ([2]; at 33.0 µM): 79% (active)
growth inhibition ([2]; at 100.0 µM): 93% (active)
growth inhibition ([3]; at 1.2 µM): 1%
growth inhibition ([3]; at 3.7 µM): 5%
growth inhibition [3, 14]: 9%
growth inhibition ([3]; at 11.0 µM): 12%
growth inhibition ([3]; at 33.0 µM): 29%
growth inhibition [3, 15]: 10%
growth inhibition ([3]; at 50.0 µM): 41.1%
growth inhibition ([3]; at 100.0 µM): 63%
growth inhibition ([4]; at 1.2 µM): 1%
growth inhibition ([4]; at 3.7 µM): -7%
growth inhibition ([4]; at 11.0 µM): 3%
growth inhibition ([4]; at 33.0 µM): 12%
growth inhibition ([4]; at 100.0 µM): 89% (active)
growth inhibition [5, 14]: -7%
growth inhibition [5, 15]: 55%
growth inhibition ([5]; at 50.0 µM): 56.6%
growth inhibition ([6]; at 1.2 µM): 1%
growth inhibition ([6]; at 3.7 µM): -1%
growth inhibition ([6]; at 11.0 µM): 2%
growth inhibition ([6]; at 33.0 µM): 13%
growth inhibition ([6]; at 100.0 µM): 49%
growth inhibition [7, 14]: 16%
growth inhibition [7, 15]: 0%
growth inhibition ([7]; at 50.0 µM): 21.7%
growth inhibition ([8]; at 1.2 µM): -1%
growth inhibition ([8]; at 3.7 µM): 3%
growth inhibition [8, 14]: -21%
growth inhibition ([8]; at 11.0 µM): 9%
growth inhibition ([8]; at 33.0 µM): 21%
growth inhibition [8, 15]: 12%
growth inhibition ([8]; at 50.0 µM): 62.3%
growth inhibition ([8]; at 100.0 µM): 67%
growth inhibition ([9]; at 1.2 µM): -1%
growth inhibition ([9]; at 3.7 µM): -1%
growth inhibition ([9]; at 11.0 µM): 4%
growth inhibition ([9]; at 33.0 µM): 27%
growth inhibition ([9]; at 100.0 µM): 54%
growth inhibition ([10]; at 1.2 µM): 4%
growth inhibition ([10]; at 3.7 µM): 4%
growth inhibition ([10]; at 11.0 µM): 12%
growth inhibition ([10]; at 33.0 µM): 28%
growth inhibition ([10]; at 100.0 µM): 75% (active)
growth inhibition ([11]; at 1.2 µM): 2%
growth inhibition ([11]; at 3.7 µM): 9%
growth inhibition ([11]; at 11.0 µM): 26%
growth inhibition ([11]; at 33.0 µM): 53%
growth inhibition ([11]; at 100.0 µM): 82% (active)
growth inhibition [12, 14]: 5%
growth inhibition [12, 15]: 31%
growth inhibition ([12]; at 50.0 µM): 73% (active)
growth inhibition ([13]; at 1.2 µM): -14%
growth inhibition ([13]; at 3.7 µM): 7%
growth inhibition ([13]; at 11.0 µM): 28%
growth inhibition ([13]; at 33.0 µM): 52%
growth inhibition ([13]; at 100.0 µM): 78% (active)
